# Screening data from PubChem BioAssay.
# Most compounds without a hit are left out; they make up all but 11% or so of the library.
# Luciferase inh = inhibitors of firefly (Photinus pyralis) luciferase. P08659. purified P. pyralis luciferase, luminescence, biochemical. Potency, µM (doses to about 115 µM), hits mostly inhibitors. 76,000 compounds, 2.5% hits; further: nearly all actives have a fitted effect of over 65% in size
#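 Inhibitors were tested against purified firefly luciferase in a biochemical, low-substrate format (both substrates at 10uM) and luminescence measured with a CCD imager.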
# HEK cytotox = HEK 293 cell cytotoxicity. HEK 293 viability, ATP luminescence (CellTiter-Glo), 48-72 h. Potency, µM (doses to about 115 µM), for inactives: at the highest dose activity change, negative = cytotoxicity, usual class: inhibitors. 94,000 compounds, 6.6% hits. AID 1345083; further: nearly all actives have a fitted effect of over 60% in size
#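 HEK 293 cells seeded at 250 cells/well were exposed to compound for 48 or 72 hr at 37 degree Celsius. Viability taken as ATP content by CellTiter-Glo luminescence.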
# hNpr1 antagonist = antagonists of human natriuretic peptide receptor Npr1 | P16066 | HEK293 hNpr1 GloSensor cGMP, ANP-stimulated luminescence | Potency, µM (top dose mostly 46.3 µM), without a hit: top-dose activity change, negative = inhibition, hits mostly inhibitors | 76,000 compounds, 1.6% hits | AID 1347048; calls by dose curve; further: nearly all actives have a fitted effect of over 60% in size
# Target sequence (P16066 whole entry, looked up): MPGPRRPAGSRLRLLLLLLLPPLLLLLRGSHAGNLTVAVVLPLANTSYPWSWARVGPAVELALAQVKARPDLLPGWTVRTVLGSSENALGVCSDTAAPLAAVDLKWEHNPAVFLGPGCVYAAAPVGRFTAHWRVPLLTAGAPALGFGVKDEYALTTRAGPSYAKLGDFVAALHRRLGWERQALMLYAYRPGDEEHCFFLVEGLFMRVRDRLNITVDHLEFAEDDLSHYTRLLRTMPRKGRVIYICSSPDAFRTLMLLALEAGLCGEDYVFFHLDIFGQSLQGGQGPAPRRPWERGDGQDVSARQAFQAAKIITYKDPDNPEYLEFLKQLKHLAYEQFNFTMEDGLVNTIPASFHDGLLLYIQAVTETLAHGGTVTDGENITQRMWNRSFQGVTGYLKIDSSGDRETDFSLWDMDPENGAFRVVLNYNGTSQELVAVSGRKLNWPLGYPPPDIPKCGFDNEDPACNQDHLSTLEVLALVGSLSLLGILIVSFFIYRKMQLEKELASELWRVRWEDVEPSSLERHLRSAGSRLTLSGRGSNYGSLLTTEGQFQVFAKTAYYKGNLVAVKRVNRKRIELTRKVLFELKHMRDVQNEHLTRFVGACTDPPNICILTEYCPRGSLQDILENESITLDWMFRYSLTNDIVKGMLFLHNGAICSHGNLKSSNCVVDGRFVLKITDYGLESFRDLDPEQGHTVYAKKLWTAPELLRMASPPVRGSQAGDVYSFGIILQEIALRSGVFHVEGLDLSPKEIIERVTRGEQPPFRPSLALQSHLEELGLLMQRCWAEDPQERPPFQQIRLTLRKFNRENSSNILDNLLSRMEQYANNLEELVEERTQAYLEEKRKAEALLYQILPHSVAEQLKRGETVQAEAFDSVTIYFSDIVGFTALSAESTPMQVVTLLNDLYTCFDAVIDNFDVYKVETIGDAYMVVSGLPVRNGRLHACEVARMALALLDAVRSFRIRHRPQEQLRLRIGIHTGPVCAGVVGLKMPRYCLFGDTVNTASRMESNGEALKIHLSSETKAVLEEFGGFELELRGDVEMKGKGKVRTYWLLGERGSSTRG
#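 HEK293 cells stably expressing human Npr1 and cGMP GloSensor pGS-40F, loaded 2 h with 2% GloSensor reagent, given compound 30 min at room temperature. Luminescence read before and 20 min after 0.1 nM hNppA.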
# 3T3 cytotox = NIH 3T3 cell cytotoxicity; NIH 3T3 viability, CellTiter-Glo ATP luminescence, 48-72 h; 94,000 compounds, 4.3% hits; Potency, µM (titrated, usually from 96.7 µM), without a hit: top-dose activity change, negative = cytotoxicity, hits mostly inhibitors; AID 1345082; further: nearly all actives have a fitted effect of over 55% in size
#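 Luminescent ATP readout (CellTiter-Glo, 10 min RT) after 48 or 72 hr compound exposure of NIH 3T3 cells seeded at 400 cells/well in 1536-well format; quantitative HTS.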
# An asterisk follows results filed as active; i = inactive; ? = inconclusive; . = no result shown; [ ] = another dose, or the depositor's remark. Unless noted, the call rests on the fitted dose curve; in most records, active means well fitted curve in the direction sought with a large enough effect; inconclusive means small, poorly fitted or top-dose-only effect, or another doubt; inactive means no such curve, though single readings can be large; an effect the other way counts as inactive or inconclusive. On the % scale 0 is the no-effect control and ±100 the full control effect; potency means the concentration at half of the fitted maximal effect.
SMILES,Luciferase inh,HEK cytotox,hNpr1 antagonist,3T3 cytotox
CC1=C[C@@H](CN2CCOCC2)[C@H](C(C)C)C[C@H]1Cc1nnc(-c2ccccc2)o1,i,89.1µM*,-7.8%[70.6 µM],?
O=c1c2nc(-c3ccccc3)ccc2ncn1-c1ccc(F)cc1F,i,?,6.8%[70.6 µM],28.2µM*
CCc1cc(=O)n(CC(=O)Nc2ccc(OC)cc2)c(-c2ccccc2)n1,i,?,-3.2%,?
O=C(Cc1cccs1)NC1CCCc2c1[nH]c1c(Cl)cccc21 (stereo not drawn),i,?,-8.3%,31.6µM*
C=CCO[C@@H]1C[C@H]2C(=O)Nc3ccc(-c4ccc(F)cc4F)cc3C(=O)N2C1,i,?,-6.0%[70.6 µM],50.1µM*
COc1ccccc1-n1c(=O)c(C(=O)N2CCN(C(C)=O)CC2)nc2cccnc21,.,i,.,-5.4%
CCCc1noc(-c2ccn3c(CNC(=O)C(C)Oc4ccccc4)nnc3c2)n1 (stereo not drawn),i,?,3.0%,?
COc1ccc2[nH]c(C[C@@H]3C[C@@H](C(C)C)[C@H](CNC(=O)C4CCC4)C=C3C)nc2n1,i,44.7µM*,?,63.1µM*
O=C(c1ccccc1)N1CCC(C(=O)N2CCC(N3Cc4ccccc4C3=O)CC2)CC1,.,?,.,-27.7%
COc1cccc(-c2nc(N3CCOCC3)cc3c2CN(C)C3=O)c1,i,?,3.9%[70.6 µM],15.8µM*
Cc1cccc2c1nc1n2[C@@H](CNCc2ccc(C#N)cc2)COC1,i,?,?,?
COc1ccc(C(=O)Nc2ccc(-c3noc([C@@H]4CCCN4Cc4cnc5ccccc5c4)n3)cn2)cc1,?,22.4µM*,12.6µM*,28.2µM*
COc1ccc2cc(C3CN(Cc4cc5n(n4)CCNC5)CCO3)ccc2c1 (stereo not drawn),i,?,-20.8%,?
COc1ncccc1-c1cnc2[nH]cc(CC(=O)Nc3ccccc3C)c2c1,i,?,-28.5%[70.6 µM],?
COc1ccc(-c2cn3c(n2)CO[C@@H](CNCc2ccc(OC(F)(F)F)cc2)C3)cc1,?,44.7µM*,?,?
O=C(NCCN1CCOCC1)c1cc(-c2cc(Cl)cc(Cl)c2)c2nncn2n1,.,1.9%,.,-19.0%
Cn1c2c(c3cc(F)ccc31)CN(C(=O)Nc1ccc(F)c(Cl)c1)CC2,?,31.6µM*,?,12.6µM*
O=C(C1CCC1)N1CCC(OCc2ccccc2)C1 (stereo not drawn),.,4.7%,.,-2.2%
Cn1nc(C2CCCN(C(=O)NCc3ccccc3)C2)n(C2CCCC2)c1=O (stereo not drawn),.,-11.7%,.,-33.3%
COCCn1c(=O)c(C(=O)NCc2ccc(Cl)cc2)nc2cccnc21,.,?,.,-29.2%
COc1ccc(Cc2nc3nccc(-c4cc(OC)c(OC)c(OC)c4)n3n2)cc1,i,?,-8.9%,?
COc1cccc(CN2Cc3cc(NC(=O)c4ccc(F)cc4F)ccc3OC(C)C2=O)c1OC (stereo not drawn),i,?,-13.7%,?
O=C1c2cnc(-c3cc4ccccc4o3)nc2OCCN1c1ccccc1,0.01µM*,-87.3%[172 µM],0.282µM*,-93.1%[138 µM]
COc1ccc(Cl)cc1-c1ccc2c(c1)C(=O)N1CCN(C(=O)CO)C[C@@H]1C(=O)N2,i,?,0.5%[70.6 µM],-6.6%[174 µM]
COc1ccc(C(=O)Nc2cc(C3CCCC3)nn2C)cc1,.,100µM*,.,?
SMILES,Luciferase inh,HEK cytotox,hNpr1 antagonist,3T3 cytotox
COc1cccc(CCC(=O)N2CCCN(c3cc(-c4ccc(Cl)cc4)[nH]n3)CC2)c1,i,?,?,35.5µM*
COC1CCC(C(=O)N2CC(CNc3ccccc3)C3(C2)CN(c2ccccc2)C3)CC1 (stereo not drawn),i,63.1µM*,-4.5%[70.6 µM],44.7µM*
Cc1ccc(NC(=O)c2cc(-c3ccc[nH]3)n[nH]2)cc1C,7.94µM*,2.5%,2.7%,1.0%
Cc1ccc(C2Cn3nnc(C(=O)N4CCC(C(=O)NCc5cccc(F)c5)CC4)c3CO2)cc1 (stereo not drawn),35.5µM*,-1.8%,-2.0%,-15.6%
Cc1cc(F)ccc1OC1CN(Cc2ccc(C#N)cc2)C1,i,63.1µM*,-15.6%[70.6 µM],?
CC(C(=O)N1CCN(c2cc(-c3ccc(Cl)cc3)[nH]n2)CC1)c1ccccc1 (stereo not drawn),i,28.2µM*,0.0%,?
CC(C)(C)C(=O)N1CCCC2(CNc3ncccc3[S+](=O)([O-])N2)C1 (stereo not drawn),.,-14.0%,.,-17.1%
CNC(=O)c1cccc(-c2cnc(Nc3ccc(F)c(Cl)c3)c3c2CCO3)c1,10µM*,28.2µM*,-22.6%[70.6 µM],?
COC[C@@H]1CN(C(=O)c2cccnc2)C[C@H]1c1ccccn1,.,i,.,-3.7%
COc1ccc(CN2CC(Oc3ccc(F)cc3F)C2)cc1,.,?,.,-24.5%[138 µM]
O=C1Nc2ccc(-c3cccc(C(F)(F)F)c3)cc2C(=O)N2CCN(C(=O)NC3CCCCC3)C[C@H]12,i,35.5µM*,0.5%,?
O=C(NCCCN1CCCc2ccccc21)C1Cn2cccc2C(=O)N1Cc1ccccc1 (stereo not drawn),i,?,-9.5%,?
Cc1noc(C)c1[S+](=O)([O-])NC1CCCN(CCn2nc3n(c2=O)CCCC3)C1 (stereo not drawn),.,1.5%,.,-15.2%
CN1CCN(c2ccc(-c3noc([C@@H]4CCCN4Cc4ccccc4)n3)cn2)CC1,i,70.8µM*,1.6%[70.6 µM],100µM*
COc1ccc(NC2CCCN(C(=O)C(C)(C)c3ccccc3)C2)cc1 (stereo not drawn),i,?,-4.0%,-26.0%
Cc1ccc(N2C(=S)N[C@H]3[C@@H](O)[C@H](O)C[C@@H](C(=O)NCc4cccs4)[C@H]32)cc1Cl,?,79.4µM*,-2.2%,?
Cc1ccc(CNC(=O)C2CCN(C(=O)c3nnn4c3COC(c3ccc(C)cc3)C4)CC2)cc1 (stereo not drawn),i,1.0%,-1.0%,2.3%
O=C([C@@H]1C[C@H](Oc2ccccc2)CN1C(=O)CC1CCCC1)N1CCCC1,i,i,0.2%,31.6µM*
COc1ccc(/C=C/c2ccc3c(c2)C(=O)N2CC[C@H](N)[C@H]2C(=O)N3)cc1,20µM*,100µM*,1.3%[70.6 µM],?
O=C(NCCCn1ccnc1)c1ccc(C2CCCNC2)cc1 (stereo not drawn),i,0.5%,3.9%,i
O=C1COc2ccc(-c3ccsc3)nc2CN1Cc1ccccc1F,i,100µM*,1.2%[70.6 µM],?
O=C(NCc1ccccc1)C1CCN(c2cc(C(F)(F)F)ncn2)CC1,i,?,?,?
COc1ccc(CN2C[C@H]3CN(S(=O)(=O)c4ccc(OC)cc4)CCN3C2=O)cc1,i,?,?,?
